The text below walks through data of publication PMC5540273 (PLoS ONE, 2017).

The structures appear in SMILES notation. A value given as a limit tells only on which side of the number the result lay.
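Note: kd values determined as follow-up on hits from a single-replicate KINOMEscan panel screen.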

The first test concerns LCK.
One may read the Kd as a measure of binding affinity in units of concentration. For the molecule `COc1cc2nccc(Nc3ccc(NC(=O)c4ccc(C)cc4)c(O)c3)c2cc1OC.Cl` [GW440132], binding was characterised by a dissociation constant (Kd) of 560 nM.
The same measure, in the same setting: next, `Cc1ccc(C(=O)Nc2ccc(Nc3ccnc4cc(-c5ccccn5)ccc34)cc2O)cc1.Cl` [GW440146]: 260 nM; `Cc1ccccc1-n1cnc2c(N)ncnc21` [SKF-97510]: over 10000 nM.

The test system of a further test is T1, LOK.
T1 construct: gene STK10
Turning to `COc1cc2ncn(-c3cc(OCC4CCCO4)c(C(N)=O)s3)c2cc1OC` (centres unmarked) [GSK204607], the affinity, expressed as Kd, was 100 nM.
The same measure, in the same setting: as for `Cn1ccc2ncnc(Oc3ccc(Nc4nc5ccccc5[nH]4)cc3)c21`, the figure is 200 nM; as for `Cc1nnc(-c2ccc3occ(-c4ccc(S(C)=O)cc4)c3c2)[nH]1` (centres unmarked), over 10000 nM; as for `Cn1ccc2ncnc(Oc3ccc(NC(=O)Nc4ccccc4)cc3)c21`, 280 nM.

The next test relates to LTK.
Take `O=C1NC(=O)C(N2CCc3ccccc32)=C1c1ccccc1Cl` [SB-373598]: the Kd was over 10000 nM.
The same measure, in the same setting: next, `O=C(O)COc1ncnc2cc(-c3ccc4[nH]ncc4c3)sc12`: over 10000 nM; `Nc1ncnc2[nH]c(-c3ccccc3)nc12` [AH5015]: over 10000 nM.

The next test concerns T2, MEK5.
T2 construct: gene MAP2K5
`COc1ccc(Nc2nccc(-c3cccc(NC(=O)c4cc5cc(F)ccc5[nH]4)c3)n2)cc1` [GSK1229782]: the affinity, expressed as Kd, was 200 nM.
Still for that read-out and setting: next, `COc1cc2ncn(-c3cc(OCC4CCCO4)c(C(N)=O)s3)c2cc1OC` (centres unmarked) [GSK204607]: 81 nM; `COc1ccc(CNC(=O)NC2CCN(c3ccnc(Nc4cc(OC)c(OC)c(OC)c4)n3)C2)cc1` (centres unmarked) [GSK1379748]: 95 nM.
On the same count and under the same terms, next, `COc1cc2nccc(Nc3ccc(NC(=O)c4ccc(C)cc4)c(O)c3)c2cc1OC.Cl` [GW440132]: 8.7 nM; `Cn1cncc1-c1ccc2ncnc(Nc3ccc(OCc4ccccc4)cc3)c2c1` [GW320571]: 450 nM.
Still for that read-out and setting: next, `Cc1ccc(C(=O)Nc2ccc(Nc3ccnc4cc(-c5ccccn5)ccc34)cc2O)cc1.Cl` [GW440146]: 4.7 nM; `Cl.O=C(Nc1cccc(-c2nn3ncccc3c2-c2ccnc(Nc3cccnc3)n2)c1)c1c(F)cccc1F` [GSK312879]: 230 nM.
For `Fc1cc(Cl)ccc1Nc1ccnc2cc(-c3ccc(CN4CCCCC4)o3)ccc12` [GW560116], the Kd was 890 nM.
The molecule `COc1cc(Nc2nccc(N3CCC(NC(=O)Nc4cc(C)ccc4C)C3)n2)cc(OC)c1OC` (centres unmarked) [GSK1379762] returned a Kd of 53 nM. Compared with the last molecule, the Kd is about 17-fold lower.
The same measure, in the same setting: next, `CC(C)(C)c1ccc(C(=O)Nc2cn3cc(-c4cccnc4)ccc3n2)cc1`: 190 nM; `Cl.NC(=O)c1cccc(Nc2nccc(Nc3ccc(Oc4cccc(Cl)c4)c(Cl)c3)n2)c1` [GW659008]: 34 nM.
Same read-out and setting: next, `COc1cccc(NC(=O)NC2CCN(c3ccnc(Nc4ccc(F)cc4)n3)C2)c1` (centres unmarked) [GSK1379721]: 500 nM; `COc1cc2ncnc(Nc3ccc4nc(-c5ccccc5)[nH]c4c3)c2cc1OC.Cl` [GW282450]: 670 nM.
